# The full list was thinned out, with the strongest signals kept by preference.
# What was measured:
# Assay in all cases: glycan array binding signal (z-score within array); higher = stronger binding
# Details in all cases: glycan notation: IUPAC condensed, linker removed
# [1] = molecular target: Fuc(a1-2)Gal(b1-3)GalNAc(b1-3)Gal
# Procedure, shortened: (§1)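 Glycan array data were curated from 3228 arrays in the Consortium for Functional Glycomics database and kept only where the protein sequence was available. Glycan names were converted to IUPAC-condensed notation, and columns mapping to the same glycan were averaged. The binding signal is a within-array Z-score, averaged across arrays of the same protein sequence at different concentrations or buffers and across linkers. Negative Z-scores can be read as non-binding.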
# [2] = molecular target: Fuc(a1-2)Gal(b1-3)GlcNAc(b1-3)GalNAc
# Procedure, shortened: as §1
# [3] = molecular target: Fuc(a1-2)Gal(b1-4)GlcNAc(b1-3)Gal(b1-4)GlcNAc(b1-2)Man(a1-3)[Fuc(a1-2)Gal(b1-4)GlcNAc(b1-3)Gal(b1-4)GlcNAc(b1-2)Man(a1-6)]Man(b1-4)GlcNAc(b1-4)GlcNAc
# Procedure, shortened: as §1
# [4] = molecular target: Fuc(a1-2)Gal(b1-4)GlcNAc(b1-3)[Fuc(a1-3)[Gal(b1-4)]GlcNAc(b1-6)]Gal(b1-4)Glc
# Procedure, shortened: as §1
# [5] = molecular target: Fuc(a1-2)[Gal(a1-3)]Gal(b1-4)Glc
# Procedure, shortened: as §1
# [6] = molecular target: Fuc(a1-2)[Gal(a1-3)]Gal(b1-4)GlcNAc
# Procedure, shortened: as §1
# [7] = molecular target: Fuc(a1-2)[GalNAc(a1-3)]Gal(b1-4)GlcNAc(b1-6)GalNAc
# Procedure, shortened: as §1
# [8] = molecular target: Fuc(a1-2)[GalNAc(b1-3)]Gal
# Procedure, shortened: as §1
# [9] = molecular target: Fuc(a1-3)[GalNAc(b1-4)]GlcNAc
# Procedure, shortened: as §1
# Gal(a1-6)Glc = molecular target: Gal(a1-6)Glc
# Procedure, shortened: as §1
# Gal(b1-2)Gal = molecular target: Gal(b1-2)Gal
# Procedure, shortened: as §1
# [10] = molecular target: Gal(b1-3)GlcNAc(b1-3)Gal(b1-4)Glc
# Procedure, shortened: as §1
# [11] = molecular target: Gal(b1-3)GlcNAc(b1-3)Gal(b1-4)GlcNAc(b1-3)Gal(b1-4)GlcNAc(b1-2)[Gal(b1-3)GlcNAc(b1-3)Gal(b1-4)GlcNAc(b1-3)Gal(b1-4)GlcNAc(b1-6)]Man(a1-6)[Gal(b1-3)GlcNAc(b1-3)Gal(b1-4)GlcNAc(b1-3)Gal(b1-4)GlcNAc(b1-2)Man(a1-3)]Man(b1-4)GlcNAc(b1-4)[Fuc(a1-6)]GlcNAc
# Procedure, shortened: as §1
# [12] = molecular target: Gal(b1-3)GlcNAc(b1-3)Gal(b1-4)[Fuc(a1-3)]GlcNAc
# Procedure, shortened: as §1
# [13] = molecular target: Gal(b1-3)GlcNAc(b1-3)GalNAc
# Procedure, shortened: as §1
# [14] = molecular target: Gal(b1-3)[Neu5Ac(a2-6)]GalNAc
# Procedure, shortened: as §1
# [15] = molecular target: Gal(b1-3)[Neu5Ac(b2-6)]GalNAc
# Procedure, shortened: as §1
# [16] = molecular target: Gal(b1-4)GlcNAc(b1-2)Man(a1-3)Man(b1-4)GlcNAc(b1-4)GlcNAc
# Procedure, shortened: as §1
# [17] = molecular target: Gal(b1-4)GlcNAc(b1-2)Man(a1-6)Man(b1-4)GlcNAc(b1-4)GlcNAc
# Procedure, shortened: as §1
# [18] = molecular target: Gal(b1-4)GlcNAc(b1-2)[Gal(b1-4)GlcNAc(b1-4)]Man(a1-3)[Gal(b1-4)GlcNAc(b1-2)[Gal(b1-4)GlcNAc(b1-6)]Man(a1-6)]Man(b1-4)GlcNAc(b1-4)GlcNAc
# Procedure, shortened: as §1
# [19] = molecular target: Gal(b1-4)GlcNAc(b1-3)Gal(b1-4)GlcNAc(b1-2)Man(a1-3)[Gal(b1-4)GlcNAc(b1-3)Gal(b1-4)GlcNAc(b1-2)Man(a1-6)]Man(b1-4)GlcNAc(b1-4)GlcNAc
# Procedure, shortened: as §1
# [20] = molecular target: Gal(b1-4)GlcNAc(b1-3)Gal(b1-4)GlcNAc(b1-2)[Gal(b1-4)GlcNAc(b1-3)Gal(b1-4)GlcNAc(b1-6)]Man(a1-6)[Gal(b1-4)GlcNAc(b1-3)Gal(b1-4)GlcNAc(b1-2)Man(a1-3)]Man(b1-4)GlcNAc(b1-4)GlcNAc
# Procedure, shortened: as §1
# [21] = molecular target: Gal(b1-4)GlcNAc(b1-3)Gal(b1-4)GlcNAc(b1-3)Gal(b1-4)GlcNAc(b1-2)Man(a1-3)[Gal(b1-4)GlcNAc(b1-3)Gal(b1-4)GlcNAc(b1-3)Gal(b1-4)GlcNAc(b1-2)Man(a1-6)]Man(b1-4)GlcNAc(b1-4)[Fuc(a1-6)]GlcNAc
# Procedure, shortened: as §1
# [22] = molecular target: Gal(b1-4)GlcNAc(b1-3)Gal(b1-4)GlcNAc(b1-3)[Gal(b1-4)GlcNAc(b1-3)Gal(b1-4)GlcNAc(b1-6)]GalNAc
# Procedure, shortened: as §1
# [23] = molecular target: Gal(b1-4)GlcNAc(b1-3)[Fuc(a1-3)GlcNAc(b1-6)]Gal(b1-4)Glc
# Procedure, shortened: as §1
# [24] = molecular target: Gal(b1-4)GlcNAc(b1-6)[Gal(b1-3)]GalNAc
# Procedure, shortened: as §1
# Gal3S(b1-4)Glc = molecular target: Gal3S(b1-4)Glc
# Procedure, shortened: as §1
# [25] = molecular target: Gal3S(b1-4)[Fuc(a1-3)]Glc6S
# Procedure, shortened: as §1
# [26] = molecular target: Gal3S(b1-4)[Fuc(a1-3)]GlcNAc6S
# Procedure, shortened: as §1
# Gal3S6S(b1-4)GlcNAc = molecular target: Gal3S6S(b1-4)GlcNAc
# Procedure, shortened: as §1
# Gal3S6S(b1-4)GlcNAc6S = molecular target: Gal3S6S(b1-4)GlcNAc6S
# Procedure, shortened: as §1
# [27] = molecular target: GalNAc(b1-3)Gal(a1-4)Gal(b1-4)GlcNAc
# Procedure, shortened: as §1
# GalNAc(b1-4)GlcNAc = molecular target: GalNAc(b1-4)GlcNAc
# Procedure, shortened: as §1
# [28] = molecular target: GlcNAc(a1-4)Gal(b1-4)GlcNAc
# Procedure, shortened: as §1
# [29] = molecular target: GlcNAc(b1-2)[GlcNAc(b1-6)]Man(a1-6)[GlcNAc(b1-4)][GlcNAc(b1-2)Man(a1-3)]Man(b1-4)GlcNAc(b1-4)GlcNAc
# Procedure, shortened: as §1
# [30] = molecular target: GlcNAc(b1-3)[GlcNAc(b1-4)][GlcNAc(b1-6)]GlcNAc
# Procedure, shortened: as §1
# GlcNAc(b1-4)GlcNAc = molecular target: GlcNAc(b1-4)GlcNAc
# Procedure, shortened: as §1
# [31] = molecular target: GlcNAc(b1-4)GlcNAc(b1-4)GlcNAc(b1-4)GlcNAc(b1-4)GlcNAc(b1-4)GlcNAc
# Procedure, shortened: as §1
# Man(b1-4)GlcNAc = molecular target: Man(b1-4)GlcNAc
# Procedure, shortened: as §1
# [32] = molecular target: Neu5Ac(a2-3)Gal(b1-3)GlcNAc(b1-2)Man
# Procedure, shortened: as §1
# [33] = molecular target: Neu5Ac(a2-3)Gal(b1-3)GlcNAc(b1-4)Gal(b1-4)Glc
# Procedure, shortened: as §1
# [34] = molecular target: Neu5Ac(a2-3)Gal(b1-3)[Fuc(a1-4)]GlcNAc
# Procedure, shortened: as §1
# [35] = molecular target: Neu5Ac(a2-3)Gal(b1-3)[Neu5Ac(a2-6)]GlcNAc(b1-3)[Fuc(a1-3)[Gal(b1-4)]GlcNAc(b1-6)]Gal(b1-4)Glc
# Procedure, shortened: as §1
# [36] = molecular target: Neu5Ac(a2-3)Gal(b1-4)GlcNAc(b1-2)[Neu5Ac(a2-3)Gal(b1-4)GlcNAc(b1-4)]Man(a1-3)[GlcNAc(b1-4)][Neu5Ac(a2-3)Gal(b1-4)GlcNAc(b1-2)[Neu5Ac(a2-3)Gal(b1-4)GlcNAc(b1-6)]Man(a1-6)]Man(b1-4)GlcNAc(b1-4)GlcNAc
# Procedure, shortened: as §1
# [37] = molecular target: Neu5Ac(a2-3)Gal(b1-4)[Fuc(a1-3)]GlcNAc(b1-2)Man
# Procedure, shortened: as §1
# [38] = molecular target: Neu5Ac(a2-6)Gal(b1-4)GlcNAc(b1-2)Man(a1-3)[Gal(b1-4)GlcNAc(b1-2)Man(a1-6)]Man(b1-4)GlcNAc(b1-4)GlcNAc
# Procedure, shortened: as §1
# [39] = molecular target: Neu5Ac(a2-6)Gal(b1-4)GlcNAc(b1-3)Gal(b1-4)GlcNAc(b1-3)Gal(b1-4)GlcNAc(b1-2)Man(a1-3)[Neu5Ac(a2-6)Gal(b1-4)GlcNAc(b1-3)Gal(b1-4)GlcNAc(b1-3)Gal(b1-4)GlcNAc(b1-2)Man(a1-6)]GalNAc
# Procedure, shortened: as §1
# [40] = molecular target: Neu5Ac(a2-6)Gal(b1-4)GlcNAc(b1-3)Gal(b1-4)GlcNAc(b1-3)GalNAc
# Procedure, shortened: as §1
# Neu5Ac(b2-6)GalNAc = molecular target: Neu5Ac(b2-6)GalNAc
# Procedure, shortened: as §1
# Neu5Gc(a2-3)Gal(b1-4)Glc = molecular target: Neu5Gc(a2-3)Gal(b1-4)Glc
# Procedure, shortened: as §1
# [41] = molecular target: Neu5Gc(a2-3)Gal(b1-4)GlcNAc
# Procedure, shortened: as §1
# [42] = molecular target: Neu5Gc(b2-6)Gal(b1-4)GlcNAc
# Procedure, shortened: as §1
binder,measurement,setting,value
SynCAM (Mus musculus) (protein) MASAVLPSGSQCAAAAAVAAAAAPPGLRLRLLLLLLSAAALIPTGDGQNLFTKDVTVIEGEVATISCQVNKSDDSVIQLLNPNRQTIYFRDFRPLKDSRFQLLNFSSSELKVSLTNVSISDEGRYFCQLYTDPPQESYTTITVLVPPRNLMIDIQKDTAVEGEEIEVNCTAMASKPATTIRWFKGNKELKGKSEVEEWSDMYTVTSQLMLKVHKEDDGVPVICQVEHPAVTGNLQTQRYLEVQYKPQVHIQMTYPLQGLTREGDAFELTCEAIGKPQPVMVTWVRVDDEMPQHAVLSGPNLFINNLNKTDNGTYRCEASNIVGKAHSDYMLYVYDPPTTIPPP,glycan array binding signal (z-score),[1],0.178
same,glycan array binding signal (z-score),[2],0.316
same,glycan array binding signal (z-score),[3],0.696
same,glycan array binding signal (z-score),[4],-0.893
same,glycan array binding signal (z-score),[5],-0.671
same,glycan array binding signal (z-score),[6],-1.34
same,glycan array binding signal (z-score),[7],-0.149
same,glycan array binding signal (z-score),[8],0.423
same,glycan array binding signal (z-score),[9],2.63
same,glycan array binding signal (z-score),Gal(a1-6)Glc,-0.988
same,glycan array binding signal (z-score),Gal(b1-2)Gal,0.521
same,glycan array binding signal (z-score),[10],0.308
same,glycan array binding signal (z-score),[11],2.43
same,glycan array binding signal (z-score),[12],-1.13
same,glycan array binding signal (z-score),[13],0.053
same,glycan array binding signal (z-score),[14],-0.488
same,glycan array binding signal (z-score),[15],-0.562
same,glycan array binding signal (z-score),[16],-1.2
same,glycan array binding signal (z-score),[17],-0.469
same,glycan array binding signal (z-score),[18],-0.042
same,glycan array binding signal (z-score),[19],2.96
same,glycan array binding signal (z-score),[20],0.285
same,glycan array binding signal (z-score),[21],1.48
same,glycan array binding signal (z-score),[22],0.945
same,glycan array binding signal (z-score),[23],0.097
same,glycan array binding signal (z-score),[24],-0.072
same,glycan array binding signal (z-score),Gal3S(b1-4)Glc,1.95
same,glycan array binding signal (z-score),[25],3.97
same,glycan array binding signal (z-score),[26],1.22
same,glycan array binding signal (z-score),Gal3S6S(b1-4)GlcNAc,2.56
same,glycan array binding signal (z-score),Gal3S6S(b1-4)GlcNAc6S,2.69
same,glycan array binding signal (z-score),[27],2.45
same,glycan array binding signal (z-score),GalNAc(b1-4)GlcNAc,2.71
same,glycan array binding signal (z-score),[28],-1.14
same,glycan array binding signal (z-score),[29],-0.782
same,glycan array binding signal (z-score),[30],2.58
same,glycan array binding signal (z-score),GlcNAc(b1-4)GlcNAc,-1.17
same,glycan array binding signal (z-score),[31],0.16
same,glycan array binding signal (z-score),Man(b1-4)GlcNAc,-0.306
same,glycan array binding signal (z-score),[32],-0.517
same,glycan array binding signal (z-score),[33],-0.756
same,glycan array binding signal (z-score),[34],0.283
same,glycan array binding signal (z-score),[35],-0.498
same,glycan array binding signal (z-score),[36],0.594
same,glycan array binding signal (z-score),[37],3.11
same,glycan array binding signal (z-score),[38],-0.518
same,glycan array binding signal (z-score),[39],2.42
same,glycan array binding signal (z-score),[40],-0.464
same,glycan array binding signal (z-score),Neu5Ac(b2-6)GalNAc,-0.413
same,glycan array binding signal (z-score),Neu5Gc(a2-3)Gal(b1-4)Glc,-0.801
same,glycan array binding signal (z-score),[41],-0.921
same,glycan array binding signal (z-score),[42],0.145
